Values without a mark were called inactive. A call without a number means that no potency is given here. Active and inactive are the calls of the source. The call rests on the fitted dose curve.
test: qHTS assay to identify small molecule agonists of the sonic hedgehog signaling (Shh) pathway (AID 1259368); conditions: NIH/3T3 Gli1-Luc reporter, luciferase, 24 h; series mostly up to 92.4 µM; further: nearly all actives have a fitted effect of over 15% in size;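 on activity change: NIH/3T3-derived 3T3Gli1-Luc cells carrying a stable Gli1-driven firefly luciferase reporter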
Text: National Center for Advancing Translational Sciences [NCATS]
NIH Chemical Genomics Center [NCGC]
U.S. Environmental Protection Agency [EPA]
National Institutes of Environmental Health Sciences [NIEHS]
National Toxicology Program [NTP]
The sonic hedgehog (Shh) pathway is essential for normal embryonic development. Dysregulation of the Shh pathway can cause severe developmental defects in organs. Therefore chemicals that interfere with the pathway are potential developmental toxicants. A cell line designated 3T3Gli1-Luc (DMB/OARSA/CFSAN/FDA, Laurel, MD), a NIH/3T3 derived clone containing stably integrated Gli1-Luc reporter is used to detect chemical interference of the Shh pathway, by changes in the expression of the firefly Luc gene under the control of the Gli1 transcriptional response element. This cell line was used to screen Tox21 libraries for identifying and prioritizing the potential developmental toxicants that interfere Shh pathway.
3T3 Gli1-Luc cells were dispensed at 2,000 per well in 5uL of culture medium into white solid bottom 1536-well plates (Greiner Bio-One, Monroe, NC) using a Multidrop Combi (Thermo Scientific, Waltham, MA) dispenser. The assay plates were incubated at 37 C and 5% CO2 for 4hr, and then 23nL of compounds dissolved in DMSO and positive control were transferred using a Pintool station (Wako, San Diego, CA). The assay plates were incubated at 37C and 5% CO2 for 24hr. For luciferase read, 4uL of Amplite Luciferase reporter gene assay reagent (AAT Bioquest, Inc. Sunnyvale, CA) was added to each well of the assay plates using Flying Reagent Dispenser (FRD, Aurora Discovery, San Diego, CA) and incubated at room temperature for 30min. The luminescence signal was measured using a ViewLux plate reader (Perkin Elmer, Shelton, CT).
Potency means the concentration at half of the fitted maximal effect.

SMILES	Potency	activity change
CCCSP(=O)(OCC)SCCC	inactive	–
N#CSCSC#N	inactive	–
N#C/C=C/c1ccccc1	inactive	–
CC1(c2ccc(Oc3ccccc3)cc2)OC(=O)N(Nc2ccccc2)C1=O (stereo not given)	inactive	–
O=c1oc2ccccc2c(O)c1Cc1c(O)c2ccccc2oc1=O	inactive	–
CCCOCC(=Nc1ccc(Cl)cc1C(F)(F)F)n1ccnc1	inactive	–
CC1(C)CC/C(=C/c2ccc(Cl)cc2)C1(O)Cn1cncn1 (stereo not given)	inactive	–
O=[N+]([O-])c1c2ccccc2cc2ccccc12	inactive	–
Clc1ccc(C(c2ccc(Cl)cc2)C(Cl)(Cl)Cl)cc1	inactive	–
COC12CC[C@@]3(C[C@@H]1C(C)(O)C(C)(C)C)[C@H]1Cc4ccc(O)c5c4[C@@]3(CCN1CC1CC1)[C@H]2O5 (stereo not given in full)	inactive	–
CCc1nn(C)c(C(=O)NCc2ccc(C(C)(C)C)cc2)c1Cl	inactive	–
COc1cc(C=O)cc2c1[C@H](COC(N)=O)[C@]1(OC(C)=O)ON2C[C@H]2[C@@H]1N2C(C)=O	inactive	–
Oc1cccc(-c2ccccc2)c1	inactive	–
Cc1ccc(OP(=O)(Oc2ccccc2)Oc2ccccc2)cc1	inactive	–
CCc1cc(C)cc(CC)c1-c1c(OC(=O)C(C)(C)C)n2n(c1=O)CCOCC2	inactive	–
COc1ccc([N+](=O)[O-])cc1O	inactive	–
Cc1c(Cl)c(=O)oc2cc(OP(=O)(OCCCl)OCCCl)ccc12	inactive	–
CN(C)c1ccc(N=Nc2ccccc2)cc1	1.72 µM (active)	–
CC(O)C#N (stereo not given)	inactive	–
CC(=[OH+])/C=C(/C)[O-].CC(=[OH+])/C=C(\C)[O-].CC(=[OH+])/C=C(\C)[O-].[Al]	inactive	–

SMILES	Potency	activity change
Cc1cc(SCc2sc(-c3ccc(C(F)(F)F)c(F)c3)nc2C)ccc1OCC(=O)O	inactive	–
O=[N+]([O-])O.O=[N+]([O-])O.[Cd]	inactive	–
S=C=Nc1cccc2ccccc12	inactive	–
CNC(C)Cc1ccc2c(c1)OCO2 (stereo not given)	inactive	–
CC(C)OC(=O)C(O)(c1ccc(Cl)cc1)c1ccc(Cl)cc1	inactive	–
ClC(Cl)=C(Cl)Cl	inactive	–
CN(C)C(=S)[S-].CN(C)C(=S)[S-].[Cu+2]	–	-10.5% [at 18.9 µM, active compounds read high]
CCOP(=S)(OCC)SCCS(=O)(=O)CC	inactive	–
N#CCc1ccc(Cl)cc1	inactive	–
Clc1ccc(CCC(Cn2ccnc2)Sc2c(Cl)cccc2Cl)cc1 (stereo not given)	inactive	–
COC[C@H](C)N(C(=O)CCl)c1c(C)csc1C	inactive	–
COc1cc(N)c(Cl)cc1C(=O)NC1CN2CCC1CC2 (stereo not given)	inactive	–
Cc1cc(C(F)(C(F)(F)F)C(F)(F)F)ccc1NC(=O)c1cccc(I)c1C(=O)NC(C)(C)CS(C)(=O)=O	13.8 µM (active)	–
O=c1[nH]c2ccccc2n1CCCN1CCC(n2c(=O)[nH]c3cc(Cl)ccc32)CC1	inactive	–
CCCCOP(=O)(CCCC)OCCCC	inactive	–
c1ccc2cc3c(cc2c1)-c1cccc2cccc-3c12	inactive	–
COC(=O)N(C(=O)N1CO[C@@]2(C(=O)OC)Cc3cc(Cl)ccc3C2=N1)c1ccc(OC(F)(F)F)cc1	inactive	–
Nc1ccc(Cc2ccc(N)c(Cl)c2)cc1Cl	inactive	–
CCCCCCCCCCBr	inactive	–
CCOC(=O)C1(c2ccccc2)CCN(CCC(C#N)(c2ccccc2)c2ccccc2)CC1	inactive	–
